Experimental data: PubChem BioAssay (EPA / NIEHS)
“And” between values parts separate entries of the source, which are not always exact repeats. Identical values can stand only once. The source made the active and inactive calls. The calls were made as follows: active = hit-call score of the fitted dose curve at least 0.9, where 1 is the maximum; inactive = score below 0.9.

What was measured:
[1] = read-out: Tissue Factor, F3 (gene 2152); assay: BSK_CASM3C_TissueFactor: BioMAP Diversity Plus: CASM3C Assay for Tissue Factor Biomarker Activity (AID 2283052); conditions: primary human coronary artery smooth muscle cells; actives raise or lower the signal;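 also: cell surface tissue factor protein level read by ELISA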
[2] = read-out: Interferon-gamma inducible Protein 10 (IP10), CXCL10 (gene 3627); assay: BSK_hDFCGF_IP10: BioMAP Diversity Plus: hDFCGF Assay for Interferon-gamma inducible Protein 10 (IP10) Biomarker Activity (AID 2283053); conditions: primary human foreskin fibroblasts; actives raise or lower the signal
Procedure, shortened: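 ELISA quantification of IP-10 after a 24 h chemical exposure of human dermal foreskin fibroblast primary cultures. Both increases and decreases versus DMSO fitted.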

[3] = read-out: Epidermal growth factor receptor (EGFR), EGFR (gene 1956); assay: BSK_hDFCGF_EGFR: BioMAP Diversity Plus: hDFCGF Assay for Epidermal growth factor receptor (EGFR) Biomarker Activity (AID 2283057); conditions: primary human foreskin fibroblasts; actives raise or lower the signal
Procedure, shortened: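 EGFR levels by ELISA in human dermal fibroblast cultures, 24 h post-treatment, fitted bidirectionally versus DMSO. Parallel wells stained with sulforhodamine B to detect overt cytotoxicity.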

[4] = read-out: Interleukin-8 (IL8), CXCL8 (gene 3576); assay: BSK_hDFCGF_IL8: BioMAP Diversity Plus: hDFCGF Assay for Interleukin-8 (IL8) Biomarker Activity (AID 2283058); conditions: primary human foreskin fibroblasts; actives raise or lower the signal
Procedure, shortened: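 Primary human foreskin fibroblasts (hDFCGF system) dosed with chemical; IL-8 measured by ELISA 24 hours later. Bidirectional curve fitting relative to DMSO baseline; cytotoxicity tracked in parallel cultures by SRB total protein staining.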

[5] = BSK_hDFCGF_Proliferation: Cell Proliferation Assessment in the BioMAP Diversity Plus: hDFCGF Assay (AID 2283059); conditions: primary human foreskin fibroblasts;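 also: curves fitted for both rise and fall of signal versus DMSO baseline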
Procedure, shortened: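 Total protein read at 560 nm after 0.1% SRB staining of TCA-fixed human skin fibroblasts, […]. Activity is fitted in both directions relative to DMSO as baseline.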

[6] = read-out: Monokine induced gamma interferon (MIG), CXCL9 (gene 4283); assay: BSK_hDFCGF_MIG: BioMAP Diversity Plus: hDFCGF Assay for Monokine induced gamma interferon (MIG) Biomarker Activity (AID 2283063); conditions: primary human foreskin fibroblasts; actives raise or lower the signal
Procedure, shortened: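 MIG/CXCL9 measured by ELISA 24 h after dosing primary human skin fibroblasts. Activity fitted in both directions against DMSO controls. Cytotoxicity was checked in parallel cultures by SRB staining read at 560 nm.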

[7] = read-out: Matrix Metallopeptidase 1 (MMP1), MMP1 (gene 4312); assay: BSK_hDFCGF_MMP1: BioMAP Diversity Plus: hDFCGF Assay for Matrix Metallopeptidase 1 (MMP1) Biomarker Activity (AID 2283064); conditions: primary human foreskin fibroblasts; actives raise or lower the signal
Procedure, shortened: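 MMP1 levels quantified by ELISA 24 h after dosing human dermal fibroblast cultures, with parallel SRB total-protein staining for overt cytotoxicity. Data fitted in both directions against DMSO baseline.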

[8] = read-out: Vascular cell adhesion molecule 1 (VCAM1), VCAM1 (gene 7412); assay: BSK_hDFCGF_VCAM1: BioMAP Diversity Plus: hDFCGF Assay for Vascular cell adhesion molecule 1 (VCAM1) Biomarker Activity (AID 2283065); conditions: primary human foreskin fibroblasts; actives raise or lower the signal;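 as to AC50: VCAM-1 protein level quantified by ELISA after 24 h chemical exposure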
Procedure, shortened: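 Human foreskin fibroblast primary cells dosed with chemical, VCAM-1 measured by ELISA at 24 h. Bidirectional curve fitting relative to DMSO as negative control/baseline.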

[9] = read-out: Plasminogen activator inhibitor-1 (PAI1), SERPINE1 (gene 5054); assay: BSK_hDFCGF_PAI1: BioMAP Diversity Plus: hDFCGF Assay for Plasminogen activator inhibitor-1 (PAI1) Biomarker Activity (AID 2283066); conditions: primary human foreskin fibroblasts; actives raise or lower the signal
Procedure, shortened: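 PAI-1 levels in human dermal foreskin fibroblasts were quantified by ELISA 24 h after dosing, with gain or loss analysed against DMSO. Overt cytotoxicity was checked by sulforhodamine B total-protein staining in parallel cultures.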

[10] = read-out: Intercellular Adhesion Molecule 1 (ICAM1), ICAM1 (gene 3383); assay: BSK_KF3CT_ICAM1: BioMAP Diversity Plus: KF3CT Assay for Intercellular Adhesion Molecule 1 (ICAM1) Biomarker Activity (AID 2283067); conditions: primary human keratinocytes with fibroblasts; actives raise or lower the signal
Procedure, shortened: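 Human keratinocyte–foreskin fibroblast co-culture was treated for 24 h. Cell-surface ICAM-1 was quantified by ELISA, fitted bidirectionally relative to DMSO. Cytotoxicity was checked in parallel cultures by SRB total-protein staining.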

[11] = read-out: Interferon-gamma inducible Protein 10 (IP10), CXCL10 (gene 3627); assay: BSK_KF3CT_IP10: BioMAP Diversity Plus: KF3CT Assay for Interferon-gamma inducible Protein 10 (IP10) Biomarker Activity (AID 2283068); conditions: primary human keratinocytes with fibroblasts; actives raise or lower the signal
Procedure, shortened: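 Human keratinocyte plus foreskin fibroblast primary co-culture exposed to test chemical for 24 h; IP-10 measured by ELISA. Concentration-response fitted bidirectionally against DMSO control as baseline.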

[12] = BSK_KF3CT_SRB: Viability Assessment in the BioMAP Diversity Plus: KF3CT Assay (AID 2283069); conditions: primary human keratinocytes with fibroblasts;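 also: read 24 h after compound addition; fitted for both signal gain and loss against DMSO baseline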
Procedure, shortened: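 Cytotoxicity was gauged by SRB staining (0.1% SRB, 10% TCA fixation, 560 nm) of parallel cultures at 24 h. The cells were primary human skin keratinocytes co-cultured with fibroblasts, and activity was fitted in both directions against DMSO.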

[13] = read-out: urokinase plasminogen activator (uPA), PLAU (gene 5328); assay: BSK_KF3CT_uPA: BioMAP Diversity Plus: KF3CT Assay for urokinase plasminogen activator (uPA) Biomarker Activity (AID 2283075); conditions: primary human keratinocytes with fibroblasts; actives raise or lower the signal
Procedure, shortened: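 ELISA read-out of uPA 24 h after dosing human skin keratinocytes co-cultured with foreskin fibroblasts. Signal change fitted both ways relative to DMSO; sulforhodamine B on parallel cultures marks overt cytotoxicity.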

[14] = read-out: E-selectin (Homo sapiens) (UniProt P16581); assay: BSK_LPS_Eselectin: BioMAP Diversity Plus: LPS Assay for Eselectin Biomarker Activity (AID 2283077); conditions: primary human HUVEC with PBMC; actives raise or lower the signal
Procedure, shortened: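 Human umbilical vein endothelial cells co-cultured with PBMC under LPS stimulation; cell-surface E-selectin measured by ELISA 24 h after dosing. Change in either direction versus DMSO, with SRB total-protein staining in parallel cultures for cytotoxicity.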

[15] = BSK_LPS_SRB: Viability Assessment in the BioMAP Diversity Plus: LPS Assay (AID 2283079); conditions: primary human HUVEC with PBMC;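 also: total protein by sulforhodamine B absorbance as a cytotoxicity measure; measured one day after compound addition; fitted in both directions against DMSO so loss or gain of signal counts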
Procedure, shortened: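 Co-culture of human umbilical vein endothelial cells and PBMC, read 24 h after dosing. Total protein by 0.1% SRB staining after 10% TCA fixation, absorbance at 560 nm; bidirectional fit against DMSO.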

[16] = read-out: Macrophage colony-stimulating factor (MCSF), CSF1 (gene 1435); assay: BSK_LPS_MCSF: BioMAP Diversity Plus: LPS Assay for Macrophage colony-stimulating factor (MCSF) Biomarker Activity (AID 2283083); conditions: primary human HUVEC with PBMC; actives raise or lower the signal
Procedure, shortened: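 HUVEC–PBMC co-culture, M-CSF measured by ELISA 24 h after chemical dosing. Fitted in both directions relative to DMSO as negative control; overt cytotoxicity assessed by SRB total-protein staining in parallel cultures.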

[17] = read-out: Tissue Factor, F3 (gene 2152); assay: BSK_LPS_TissueFactor: BioMAP Diversity Plus: LPS Assay for Tissue Factor Biomarker Activity (AID 2283084); conditions: primary human HUVEC with PBMC; actives raise or lower the signal
Procedure, shortened: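 Human umbilical vein endothelial cells co-cultured with PBMC were dosed with compound. Cell-surface CD142 was measured by ELISA 24 h later. Activity was fitted bidirectionally against DMSO, with SRB total-protein staining in parallel cultures for cytotoxicity.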

[18] = read-out: Vascular cell adhesion molecule 1 (VCAM1), VCAM1 (gene 7412); assay: BSK_LPS_VCAM1: BioMAP Diversity Plus: LPS Assay for Vascular cell adhesion molecule 1 (VCAM1) Biomarker Activity (AID 2283086); conditions: primary human HUVEC with PBMC; actives raise or lower the signal
Procedure, shortened: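 VCAM-1 quantified by ELISA in an LPS-activated co-culture of human endothelial cells and peripheral blood mononuclear cells, read 24 h post-treatment. Fitted in both directions versus DMSO; parallel SRB staining flags overt cytotoxicity.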

[19] = read-out: Monokine induced gamma interferon (MIG), CXCL9 (gene 4283); assay: BSK_SAg_MIG: BioMAP Diversity Plus: SAg Assay for Monokine induced gamma interferon (MIG) Biomarker Activity (AID 2283092); conditions: primary human HUVEC with PBMC; actives raise or lower the signal
Procedure, shortened: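 ELISA readout of MIG/CXCL9; primary human umbilical vein endothelial cells co-cultured with peripheral blood mononuclear cells; 24 h post-dose; gain/loss fit vs DMSO baseline.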

[20] = read-out: Interleukin-8 (IL8), CXCL8 (gene 3576); assay: BSK_SAg_IL8: BioMAP Diversity Plus: SAg Assay for Interleukin-8 (IL8) Biomarker Activity (AID 2283094); conditions: primary human HUVEC with PBMC; actives raise or lower the signal
Procedure, shortened: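 ELISA readout of IL-8 from a superantigen-activated endothelial/PBMC primary human co-culture, taken 24 h post-dosing and fitted in both directions against DMSO; parallel SRB total-protein staining flags overt cytotoxicity.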

Measured: AC50

Sequence of E-selectin (Homo sapiens) (P16581 whole entry, looked up): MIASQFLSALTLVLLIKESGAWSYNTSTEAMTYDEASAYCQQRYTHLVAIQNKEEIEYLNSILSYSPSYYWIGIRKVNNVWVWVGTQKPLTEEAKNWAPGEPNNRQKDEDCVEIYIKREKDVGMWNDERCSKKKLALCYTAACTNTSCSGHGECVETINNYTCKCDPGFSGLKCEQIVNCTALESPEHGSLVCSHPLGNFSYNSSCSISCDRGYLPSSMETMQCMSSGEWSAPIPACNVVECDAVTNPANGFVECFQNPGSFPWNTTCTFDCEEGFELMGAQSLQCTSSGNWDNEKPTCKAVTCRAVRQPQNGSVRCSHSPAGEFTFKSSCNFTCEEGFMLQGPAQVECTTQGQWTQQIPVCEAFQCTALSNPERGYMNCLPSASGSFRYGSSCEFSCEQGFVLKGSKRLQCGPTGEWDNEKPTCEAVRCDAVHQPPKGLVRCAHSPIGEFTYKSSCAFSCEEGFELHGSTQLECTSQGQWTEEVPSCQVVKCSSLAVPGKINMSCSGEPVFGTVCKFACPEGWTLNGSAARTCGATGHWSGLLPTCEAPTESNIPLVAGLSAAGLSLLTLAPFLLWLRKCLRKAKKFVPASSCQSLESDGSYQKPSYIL

C=CC(=O)OCC(CC)CCCC (stereo not drawn)
active: [2] 27.6 µM | [5] 30.3 µM | [6] 30.5 µM | [7] 30.4 µM | [8] 16 µM | [9] 20 µM | [13] 0.016 µM | [18] 7.48 µM
inactive: all other assays above

CC(C)(c1cc(Cl)c(O)c(Cl)c1)c1cc(Cl)c(O)c(Cl)c1
active: [1] 10.9 µM | [2] 11.5 µM | [4] 28.5 µM | [5] 7.69 µM | [6] 14.8 µM | [7] 11.1 µM | [8] 10.5 µM | [9] 6.66 µM | [10] 7.95 µM | [11] 7.37 µM | [12] 5.15 µM | [13] 9.27 µM | [15] 31.7 µM | [16] 17.2 µM | [17] 31.3 µM | [18] 29.8 µM | [20] 31 µM
inactive: [3]

COc1ccc(CO)cc1
inactive: all assays above

Oc1ccc(C2(c3ccc(O)cc3)c3ccccc3-c3ccccc32)cc1
inactive: [3]
active: [1] 178 nM and 3.97 µM | [2] 2.87 µM and 2.53 µM | [4] 6.24 µM and 5.65 µM | [5] 1.12 µM and 927 nM | [6] 3.38 µM and 2.61 µM | [7] 3.97 µM and 2.03 µM | [8] 1.61 µM and 1.41 µM | [9] 728 nM and 803 nM | [10] 11.9 µM and 10.4 µM | [11] 6.03 µM and 7.32 µM | [12] 5.12 µM and 5.08 µM | [13] 8.33 µM and 9.87 µM | [14] 31.6 µM and 33.9 µM | [15] 13.7 µM and 14.4 µM | [16] 33.9 µM and 33.6 µM | [17] 32 µM and 29.5 µM | [18] 15.9 µM and 22 µM | [19] 12.4 µM and 11.5 µM | [20] 8.55 µM and 9.2 µM

CC(=O)/C=C/c1ccccc1
active: [14] 31.1 µM | [16] 16.9 µM | [18] 20 µM
inactive: all other assays above

CC(C)CCCCCCCOP(=O)(Oc1ccccc1)Oc1ccccc1
inactive: [1] | [10]
active: [2] 9.26 µM | [3] 3.97 µM | [4] 25.7 µM | [5] 3.16 µM | [6] 11 µM | [7] 20 µM | [8] 5.85 µM | [9] 8.46 µM | [11] 30.3 µM | [12] 25.7 µM | [13] 20 µM | [14] 23 µM | [15] 23.7 µM | [16] 15.3 µM | [17] 31 µM | [18] 27.8 µM | [19] 35 µM | [20] 11.9 µM

CCCCCCCCCCCC#N
inactive: [1] | [3] | [4] | [10] | [11] | [12] | [13] | [15] | [19]
active: [2] 28.8 µM | [5] 10.1 µM | [6] 29.7 µM | [7] 37.7 µM | [8] 20.6 µM | [9] 31.8 µM | [14] 31.5 µM | [16] 38 µM | [17] 24.1 µM | [18] 33.6 µM | [20] 32.7 µM

O=P1(NCCCl)OCCCN1CCCl (stereo not drawn)
inactive: all assays above
